# Test results: PubChem BioAssay (NCI)
# This is part of a sample that, as a whole, favours compounds with a hit. Of some 83,000 tested, about 20% had one in any assay.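 Note: values are percent growth. 100 is the growth of untreated cells, values between 100 and 0 indicate rising inhibition; between -100 and 0 indicates cell death.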 Unmarked numbers belong to inactive results. Activity calls are given as the source filed them. How the source made its calls: active means growth percent below 10; inactive means the rest.
# Test system: MDA-MB-468 breast
# Assay: NCI-60 one-dose screen, 48 h (100 = growth as untreated, 0 = no growth, -100 = all killed)
# Settings: 10 µM unless noted
row,SMILES,growth
1,CCN1CCN(CC(=O)Nc2nc3ccc(NCc4ccc(Cl)cc4)cc3s2)CC1,47.8%
2,CCCCCN1C(=O)/C(=c2\sc3n(c2=O)C2C(NN=3)N(CC)C(=O)N2CC)c2ccccc21 (stereo unspecified),5.08% (active)
3,Cn1cc(C(=O)c2nc(-c3c[nH]c4ccc(Br)cc34)no2)c2cc(Br)ccc21,66.1%
4,COc1ccc2c(c1OC)O/C(=C\c1ncc([N+](=O)[O-])n1C)C2=O,69.9%
5,CSc1nc(N)c(NS(=O)(=O)c2ccc(C(C)=O)cc2)c(=O)[nH]1,97%
6,N#Cc1cnn2c(-c3ccc(Cl)cc3)nc(NCCc3ccccc3)nc12,110%
7,COc1ccc(-c2nnc3n(C)c(=O)c4ccccc4n23)cc1N,-6.61% (active)
8,COc1ccc(/C(=C\c2ccc3c(c2)OCO3)C(=O)Nc2nc3ccccc3s2)cc1,114%
9,Cc1cccc(NC(=O)CSc2nc3ccc([N+](=O)[O-])cc3[nH]2)c1,48.6%
10,CCCCCCN(C)Cc1ccc(OCCOc2ccc(CN(C)CCCCCC)cc2)cc1,-59.9% (active)
11,CC/C(=C(/c1ccc(Cl)cc1)c1ccc(OCCN2CCOCC2)cc1)c1ccccc1,91%
12,CCOC(=O)c1cc2c(n1Cc1ccccc1)-c1oncc1CCC2,60.2%
13,CC(O)Cc1c[nH]c(=O)[nH]c1=O (stereo unspecified),121%
14,CCOC(=O)c1cnc(SCC)nc1SC#N,124%
15,CC(C(=O)O)(C1CCCCC1)C1(O)CCCCC1 (stereo unspecified),106%
16,CCN(CCCNC(=O)Cc1cc(=O)oc2cc(N(C)C)ccc12)CCNc1ccnc2cc(Cl)ccc12,52%
